The record followed here is PubChem BioAssay (NCI).

SMILES strings stand for the structures. This is part of a sample that, as a whole, favours compounds with a hit. Of some 83,000 tested, about 20% had one in any assay.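 The test compound was applied at a single concentration to cells in 96-well plates for 48 hours, and percent growth was recorded.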 Values without a mark were called inactive. Calls of active or inactive are those of the source. How the source made its calls: active means growth percent below 10; inactive means the rest.

For this test, the system named is SR leukemia. The test can be described thus: NCI-60 one-dose screen, 48 h (100 = growth as untreated, 0 = no growth, -100 = all killed). The following applies: 10 µM unless noted.
Take `COc1ccc(/C=C\c2nc3ccccc3s2)cc1OP(=O)(O)O`: the growth was 16.7%. The result for `COc1ccccc1C(C[N+](=O)[O-])c1c(-c2ccccc2)[nH]c2cc(C)ccc12` (configuration not stated) reads 24.2%; that for `c1ccc(Cn2nc3c(c2-c2ccccc2)-c2oncc2CC3)cc1`, 72.4%; that for `COc1ccc(-c2cnc(N)nc2-c2ccc(OC)cc2O)cc1`, 66.9%. Under `c1ccc(-c2nn(-c3ccccc3)[n+](-c3ccccc3-c3ccccc3)n2)cc1` stands 8.06% (active); under `CCOC(=O)c1c(C)nc2c(c1N)C(=O)C(=O)N2Cc1ccc(C(F)(F)F)cc1`, 23.3%; under `COc1cc2nc(-c3ccc(C(F)(F)F)cc3)cc(OCCN3CCC(O)CC3)c2cc1OC`, 35.4%. Under `NC(=O)c1cccc(-n2ccc3cc(NC(=O)Nc4cc(C(F)(F)F)cc(C(F)(F)F)c4)ccc32)n1` stands 44.3%; under `CN1CCN(CC#CCNC(=O)[C@]23CCC(C)(C)C[C@H]2C2=CC[C@@H]4[C@@]5(C)Cc6c([nH]c7ccccc67)C(C)(C)[C@@H]5CC[C@@]4(C)[C@]2(C)CC3)CC1`, -2.18% (active). With `COc1cc2c(cc1[N+](=O)[O-])-c1ccc([N+](=O)[O-])cc1/C2=N\O`, the growth is 62%.

With `O=C(Nc1nc2ccc(C(=O)N3CCN(c4ccc(Cl)c(Cl)c4)CC3)cc2s1)c1ccc(NCCc2ccccc2)c([N+](=O)[O-])c1`, the growth was 98.4%. Under `CC(C)CN(C(=O)c1ccc(Cl)cc1)c1c(N)n(CC(C)C)c(=O)[nH]c1=O` stands 64.1%.
